Screening data as filed in PubChem BioAssay.
Sampled rows, rich in hits. Any-hit rate of the full collection: about 3.9%.
TWEAK-Fn14 inh = blocks TWEAK-Fn14 interaction in a reporter cell assay; TWEAK-stimulated Fn14 reporter cells, luciferase luminescence, 8 h; inhibition, % at 10 µM; 360,000 compounds, 2% hits; AID 1159606; in the data active = inhibition above about 50%
KKLEB cytotox = counter-screen for CF NF-kB inhibitors: cytotoxicity; KKLEB CF airway cells viability, ATPlite luminescence, overnight; active compounds read low; cells stimulated with P. aeruginosa culture filtrate; 360,000 compounds, 0.36% hits; activity change (cytotoxicity), % at 5 µM;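 active = corrected activity change at or below -50% at 5 µM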
TROY signal inh = blocks TROY-dependent signaling in reporter cells. Q293 LMP1-TROYcd NF-kB luciferase reporter, 4 h. inhibition, % at 10 µM. 360,000 compounds, 0.98% hits;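 active = compounds whose plate-normalised and pattern-corrected inhibition of the luciferase reporter signal at the single screening dose is 50% or more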
CF NFkB block = inhibitors of cystic fibrosis induced NF-kB; inhibition, % at 5 µM; 360,000 compounds, 0.86% hits; AID 588850; KKLEB NF-kB-GFP reporter, PAF-induced, GFP fluorescence overnight;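 active = at least 50% inhibition at 5 µM, scaled per plate between neutral and stimulator controls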;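 note: PAF is a Pseudomonas aeruginosa culture filtrate used as stimulus; plate controls were PAF-stimulated DMSO wells for no effect and unstimulated DMSO wells for full effect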
Peg3 promoter = inhibitors of Peg3 promoter; 360,000 compounds, 1.7% hits; AID 588405; HeLa PEG-Prom luciferase reporter, luminescence, overnight; inhibition, % at 20 µM;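 active = inhibition of at least 50% at 20 µM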
HIF-2a inh = blocks HIF-2a reporter activity. 786-0 RCC cells HIF-2a reporter, luciferase luminescence, overnight. inhibition, % at 18.8 µM. 360,000 compounds, 0.72% hits. AID 624352;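 active = inhibition of the luminescence signal of 40% or more relative to plate controls, in a single-dose primary screen at 18.75 µM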
Numbers without * were called inactive; . = not tested or not shown.

SMILES | TWEAK-Fn14 inh | KKLEB cytotox | TROY signal inh | CF NFkB block | Peg3 promoter | HIF-2a inh
Cc1ccc(NC(=O)Nc2cccnc2)cc1NC(=O)Nc1cccnc1 | 58* | 8 | 9 | 1 | 30 | -23
Cc1ccccc1Oc1ccc2c(c1)[C@@H]1C[C@H](N(C)C(=O)Nc3cc(Cl)cc(Cl)c3)[C@H]([C@H](C)O)C(=O)N1CC2 | 16 | -13 | -8 | -2 | 68* | 17
COc1ccccc1-c1ccc(=O)n(CC(=O)Nc2ccc(C(=O)N3CCCC3)cc2)n1 | 1 | -20 | 7 | 42 | 12 | -4
CCOC(=O)C1(CCOc2ccccc2)CCN(C(=O)c2ccc(-n3cccn3)cc2)CC1 | 20 | 1 | 7 | 13 | -8 | 5
Cc1ccccc1N1CC(C(=O)N2CC(C)OC(C)C2)CC1=O (configuration not stated) | 6 | 4 | 2 | -3 | -3 | 10
O=C(O)CCN1C(=O)/C(=C\c2cccc(Oc3ccccc3)c2)SC1=S | 41 | 2 | 34 | -8 | -27 | 72*
COc1ccc(C(=O)C=Cc2ccc3c(c2)OCO3)cc1OC | -20 | -15 | -29 | 41 | -101 | -53
CCN1C(=C(C#N)C#N)C=Cc2cc(C)ccc21 | -22 | 11 | -33 | -39 | -8 | 17
CC1(C)CC(=O)c2sc(NC(=O)C(C)(C)C)nc2C1 | -5 | -12 | -40 | 6 | -137 | -211
Cc1ccccc1CN1CCN(C/C=C/c2ccccc2)CC1 | 58* | 2 | 12 | -17 | 28 | -18
COC(=O)c1ccc(COc2ccc(/C=C(\C#N)c3nc4ccccc4[nH]3)cc2OC)o1 | 60* | -12 | 5 | -5 | 10 | 0
CN(c1cc2c(c3c1ccn3C)C1CCC2C1)C1CCCCC1 (configuration not stated) | 1 | -23 | 5 | 15 | 12 | 15
O=C(CN1CCN(S(=O)(=O)c2ccccc2F)CC1)NC1CCCC1 | -17 | 14 | 4 | -1 | 4 | 8
CCCNC(=O)c1cc2c(c(-c3cccc(-c4ccccc4F)c3)n1)[C@H](CCO)N(C(=O)CC1CC1)C2 | 5 | . | 16 | . | . | -4
CCOC(=O)c1ccc(N2C(=O)C=CC2=O)cc1 | 1 | -8 | 0 | 19 | 103* | 95*
CCN(CC)C(=O)C1CCCN(C(=O)c2ccc3nc(-c4cccc(OC)c4)oc3c2)C1 (configuration not stated) | -6 | 9 | -42 | -14 | -81 | -139
Cc1ccc(N=C2NC(=O)CS2)c(C)c1 | 101* | -5 | . | -10 | 9 | 13
CCC(C)(C)c1nnc(NC(=O)C2CCN(C(=O)c3ccco3)CC2)s1 | 1 | 8 | 2 | -7 | 3 | 11
Cc1ccc(C(=O)Nc2cccc(C(F)(F)F)c2)cc1Nc1cncnc1 | -3 | -3 | 8 | 29 | 18 | 9
Cc1cc(C)n(-c2ccc(C(=O)NCC(=O)Nc3cc(Cl)ccc3Cl)cc2)n1 | -9 | -6 | 7 | 20 | 1 | 3
Cc1ccc2nc(NC(=O)c3ccccc3F)sc2c1 | 69* | -22 | 8 | 20 | -16 | -69
Cc1ccc2nc(-c3sc4nc(C)ccc4c3N)[nH]c2c1 | 71* | -18 | 25 | -34 | -202 | 29
CCOc1cc(/C=N/NC(=O)COc2ccc(Cl)cc2)ccc1OS(=O)(=O)c1ccccc1 | 54* | 11 | 27 | 22 | 13 | 17
CS(=O)(=O)c1ccc(C(=O)OCc2nnc(-c3ccc(Cl)cc3)o2)cc1[N+](=O)[O-] | 64* | -19 | 66* | 12 | 104* | -12
NS(=O)(=O)c1ccc2nc(NC(=O)Nc3ccccc3F)sc2c1 | 51* | 13 | 8 | -9 | -386 | -236
